# Compound activity from PubChem BioAssay.
# tim23-1 inh = growth inhibitors of tim23-1 mutant yeast, primary screen, luminescence, uHTS | S. cerevisiae tim23-1 growth, BacTiter-Glo luminescence, 24 h | inhibition, % at 20 µM | hit rate 1.3% among 330,000 | AID 463212, 2010;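 active = growth inhibition of the mutant yeast at or above 50%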;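 note: temperature-sensitive mutant grown at 25 °C; plate controls were DMSO-treated mutant yeast for no effect and medium wells lacking yeast for full effect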
# TIM10 inh = growth inhibitors of isogenic TIM10 control yeast, primary screen, counter-screen for tim10-1 yeast inhibitor project, luminescence, uHTS; S. cerevisiae TIM10 strain growth, BacTiter-Glo luminescence, 24 h; inhibition, % at 10 µM; hit rate 1.4% among 330,000; AID 463195, 2010;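 active = inhibition of 40% or more at the single tested concentration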;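 note: wild-type TIM10 isogenic control strain grown at permissive 25 °C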
# tim10-1 inh = growth inhibitors of tim10-1 mutant yeast, primary screen, luminescence, uHTS; hit rate 2.2% among 330,000; S. cerevisiae tim10-1 ts strain growth, BacTiter-Glo, 24 h; AID 463190, 2010; inhibition, % at 20 µM;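 active = inhibition of at least 40%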;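 note: mutant grown at 25 °C; 0% = DMSO wells with yeast and 100% = wells holding no yeast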
# NLRP3 yeast inh = NALP3 inflammasome inhibitors in reconstituted yeast, primary screen, luminescence, uHTS | Yeast reconstituted NLRP3/ASC/caspase-1, beta-gal luminescence, 24 h | hit rate 0.39% among 330,000 | inhibition, % at 10 µM;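 active = inhibition of 50% or more; inactive = inhibition below 50%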;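 note: plate controls were induced DMSO wells for no effect and uninduced yeast grown without galactose for full effect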
# SKKanGAS inh = S. pyogenes SKKanGAS growth inhibitors in kanamycin, primary screen, streptokinase expression inhibitor project, SKKanGAS strain, BacTiter-Glo luminescence. AID 1662, 2009. hit rate 1.3% among 300,000. 6 h. inhibition, % at 7.5 µM;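 active = mean replicate score, as percent of positive control median, at least 50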;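 note: strain carries kanamycin resistance gene driven by streptokinase promoter and grows in 40 µg/ml kanamycin; loss of luminescence reflects streptokinase promoter inhibition or plain growth inhibition; 0% = median of DMSO wells and 100% = positive control at its reference dose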
# tim10-1 confirm = growth inhibitors of tim10-1 mutant yeast, confirmation, single concentration, luminescence, S. cerevisiae. shares compounds with tim10-1 inh. S. cerevisiae tim10-1 ts strain growth, BacTiter-Glo, 24 h. inhibition, % at 20 µM. hit rate 56% among 7,400. AID 463213, 2010;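 active = inhibition of yeast growth at or above a set limit in either of two repeat tests at 20 µM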;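 note: tim10-1 mutant grown at permissive 25 °C to find synthetic lethal compounds; 0% = DMSO yeast wells and 100% = medium wells without yeast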
# The depositor's hits bear a star; x = not tested or not shown. Hits are enriched below; roughly 4.6% of the tested compounds scored in any of these assays.
SMILES,tim23-1 inh,TIM10 inh,tim10-1 inh,NLRP3 yeast inh,SKKanGAS inh,tim10-1 confirm
CCc1nnc(NC(=O)c2ccc(S(=O)(=O)N3CCCC(C)C3)cc2)o1 (configuration not stated),27.6,21.9,35.5,15.1,17.0,x
COc1ccc(N2C(=O)CSC2c2ccc([N+](=O)[O-])cc2)cc1 (configuration not stated),24.5,13.7,29.1,16.2,1.5,x
COc1cccc(CNC(=S)Nc2cc(OC)ccc2OC)c1,13.6,11.3,45.0*,-34.0,-2.4,25.4
O=C(CSCC(=O)N1CCCCC1)Nc1nc(-c2ccc(Cl)s2)cs1,43.3,22.5,40.7*,5.4,-7.9,36.1*
COc1ccc(-n2ncc3c(N4CCN(Cc5ccccc5)CC4)ncnc32)cc1,25.8,30.1,45.5*,10.0,0.7,25.5
O=C(Cc1ccc(F)cc1)N/N=C/c1ccccn1,5.4,0.3,7.6,21.3,-7.7,x
Cn1nc(C(F)(F)F)c(-c2ccc(Br)cc2)c1NC(=O)c1ccco1,32.3,3.3,40.0*,12.8,19.1,14.4
CCC(=O)N1CCN(c2nc(CC)nc3sc4c(c23)CCCC4)CC1,-15.3,-18.5,-41.6,-3.6,-2.8,x
O=C(NC1CCCCC1)c1ccc(-c2cccc([N+](=O)[O-])c2)o1,40.2,28.0,41.1*,17.4,-1.5,24.9
CCCCn1c(N)c(N(C)C(=O)C2CC(=O)N(Cc3ccco3)C2)c(=O)[nH]c1=O (configuration not stated),7.0,-6.5,4.0,12.9,x,x
O=C(Nc1ccccc1)c1ccc(-c2ccccc2C(F)(F)F)o1,39.8,19.7,43.8*,28.2,x,26.9
O=C(Nc1cccc([N+](=O)[O-])c1)c1cccc(C(=O)Nc2cccc([N+](=O)[O-])c2)c1,-10.3,20.6,-31.5,5.1,4.9,x
COc1ccccc1OCC(=O)Nc1ccc(S(=O)(=O)N2CCCCCC2)cc1,30.7,30.7,30.8,3.9,0.7,x
CC(=O)Nc1nc2cc3c(cc2s1)OCCO3,16.7,-1.1,28.3,5.6,4.2,x
O=C(CCN=C1NS(=O)(=O)c2ccccc21)Nc1ccc(Cl)cc1F,-0.2,0.3,6.8,11.1,x,x
CC(=O)CCSc1nnc(-c2cccc(S(=O)(=O)N3CCOCC3)c2)o1,-1.8,-2.8,9.9,10.7,-3.5,x
C/C(=N\NC(=S)NCCc1ccccc1)c1ccc(O)cc1O,32.6,30.0,43.4*,16.9,-7.8,2.8
COC(=O)COc1ccc(-c2nccc(-c3ccc(Br)cc3)n2)cc1,22.3,8.4,-12.7,-1.0,2.8,x
Cc1ccc(Nc2nc3nonc3[nH]c2=O)cc1C,-11.1,-5.4,-22.7,15.8,26.2,x
CCN(CC)c1ccc(/C=c2\sc3nnc(-c4ccccc4Cl)n3c2=O)cc1,14.5,4.5,15.0,5.3,5.5,x
Cc1cc(N2CCC(C(=O)NC3CCCCC3)CC2)nc(-c2ccccc2)n1,-7.5,26.5,45.3*,32.5,-2.3,16.1
Cc1nc(NCc2ccccn2)c2ccccc2n1,3.5,-13.9,-15.1,3.9,-1.2,x
Cc1ccccc1/C=C/C1=NCCN1,-3.6,1.0,-11.5,9.1,x,x
COc1cc(NC(=O)c2cc(-c3ccccc3Cl)on2)cc(OC)c1OC,40.3,12.7,45.1*,39.4,12.5,22.6
COc1ccc(-n2c(C)nnc2SCC(=O)Nc2ccccc2F)cc1,10.5,6.6,-4.6,18.3,8.4,x
SMILES,tim23-1 inh,TIM10 inh,tim10-1 inh,NLRP3 yeast inh,SKKanGAS inh,tim10-1 confirm
Cc1nn(-c2ccccc2)c2[nH]c(=O)c(CNCc3ccc4c(c3)OCO4)cc12,6.9,1.9,3.7,-1.6,-2.0,x
CC(=O)Nc1ccc(-c2csc(Nc3ccccn3)n2)cc1,-5.8,-25.6,62.5*,2.1,-17.1,-38.7
CCC(CO)Nc1ncnc2c1cnn2-c1ccc(Cl)cc1 (configuration not stated),12.9,-12.3,19.2,16.3,-6.1,x
COc1cc2c(cc1NC(=S)Nc1cccc(C(F)(F)F)c1)oc1ccccc12,39.8,35.5,40.3*,14.8,0.5,22.6
CC(C)(C)c1csc(NC(=O)c2c(F)c(F)c(F)c(F)c2F)n1,43.1,16.4,40.7*,20.9,-3.4,23.5
C/C(=N\NC(N)=S)C1(C)CCCCC1,41.8,17.7,15.1,15.4,-0.8,x
COc1ccc2occ(C(=O)c3ccccc3)c2c1,15.7,5.2,16.2,4.0,5.9,x
O=C(COc1ccc2c(-c3ccccc3)cc(=O)oc2c1)NC1CCS(=O)(=O)C1 (configuration not stated),5.0,8.4,-12.0,-3.7,x,x
O=S(=O)(Nc1ccc(F)cc1)N1CCOCC1,2.8,-7.2,3.8,7.3,-3.7,x
COc1ccccc1NC(=O)C(C)OC(=O)/C=C/c1ccc2ccccc2n1 (configuration not stated),45.8,14.3,51.6*,8.6,-7.2,30.1*
O=c1c(Cl)c(N2CCN(c3ccc(F)cc3)CC2)cnn1C12CC3CC(CC(C3)C1)C2,38.3,29.8,48.3*,10.7,1.9,28.6
CCN(CC)S(=O)(=O)c1ccc(C(=O)Nn2cnnc2)cc1,19.2,11.8,-1.9,-14.9,2.0,x
CCn1c(=S)sc2c(=O)n(-c3ccccc3)c(SC)nc21,42.4,36.9,48.4*,3.3,11.6,49.2*
CC(=O)NNS(=O)(=O)c1scc(S(=O)(=O)c2ccc(Cl)cc2)c1C,18.0,10.5,0.9,5.4,2.6,x
COc1ccc(OC)c2sc(N3CCN(C(=O)c4ccc5ncsc5c4)CC3)nc12,29.1,20.9,50.3*,21.4,12.2,21.4
COc1ccc(/C(N)=N/OC(=O)Cc2ccccc2OC)cc1,19.6,23.1,49.4*,16.0,-4.1,32.3*
COc1ccccc1-c1cc(C(F)(F)F)nc(NCc2cccs2)n1,21.7,21.3,6.4,-5.1,9.6,x
CCCCCC(=O)Nc1ccc(Cl)cn1,7.1,-8.1,-8.1,8.3,5.1,x
CCOC(=O)CCN(c1ccccc1)S(=O)(=O)c1ccc(-c2ccc(=O)[nH]n2)s1,16.7,-6.1,26.1,11.8,-3.2,x
CC(C)CC(=O)NC(=S)Nc1ccccc1C(F)(F)F,47.0,25.3,41.5*,18.6,8.4,27.7
